Rows were chosen to be rich in hits. Some 27% of all compounds tested hit in one or more screens of this group.
CYP2C9 inhib: inhibitors of human CYP2C9. P11712. CYP2C9 Supersomes, luciferin-H conversion, luminescence. inhibition, % at 5 µM. 96,000 tested, 20% active;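 active = blocking of liver enzyme CYP2C9 beyond about 50% at 5 µM, limit read from the data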
Target sequence (P11712 whole entry, looked up): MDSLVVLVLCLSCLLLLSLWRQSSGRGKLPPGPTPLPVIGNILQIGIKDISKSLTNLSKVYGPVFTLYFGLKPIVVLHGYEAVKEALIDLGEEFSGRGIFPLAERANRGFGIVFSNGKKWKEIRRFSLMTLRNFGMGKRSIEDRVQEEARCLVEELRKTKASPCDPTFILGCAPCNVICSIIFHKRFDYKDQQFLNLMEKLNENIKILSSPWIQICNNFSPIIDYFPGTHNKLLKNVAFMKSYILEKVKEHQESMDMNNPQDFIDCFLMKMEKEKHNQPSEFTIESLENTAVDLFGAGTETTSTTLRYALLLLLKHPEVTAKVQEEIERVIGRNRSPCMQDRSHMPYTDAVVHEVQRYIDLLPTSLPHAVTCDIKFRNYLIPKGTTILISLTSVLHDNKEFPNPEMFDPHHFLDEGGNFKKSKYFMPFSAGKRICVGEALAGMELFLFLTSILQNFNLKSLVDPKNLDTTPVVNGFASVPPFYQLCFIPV
Cav3 T inh: inhibitors of human Cav3.2 T-type calcium channel. O95180. AID 449739. Cav3.2-expressing cells, Fluo-4 calcium fluorescence FDSS; stronger effect = lower value. 100,000 tested, 4% active. B-score at 10 µM;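 active = single-dose well whose peak fluorescence ratio is a statistical outlier from its plate by either plate-standardised score or position-corrected B-score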
CYP2C19 inhib: inhibitors of human CYP2C19. P33261. CYP2C19 Supersomes, luciferin-H EGE luminescence, 30 min. inhibition, % at 5 µM. 96,000 tested, 21% active. AID 778;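 active = CYP2C19 inhibition above a set limit at 5 µM in the primary screen, cut at about 50% in these data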;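 note: plate controls were negative control wells for no effect and 2.5 mM tranylcypromine positive control for full effect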
CYP2C9 act: CYP2C9 (human) activation; P11712; recombinant CYP2C9, luciferin-H conversion, luminescence; stronger effect = higher value; factor 1 = untreated enzyme, 0 = blocked; activation factor at 5 µM; 96,000 tested, 1.4% active; AID 1024;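 active = activation factor of 2 or more for CYP2C9 at a 5 µM dose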;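 note: 0 = sulfaphenazole-blocked wells and 1 = vehicle-only wells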
CYP2C19 act: activators of human cytochrome P450 2C19; 96,000 tested, under 10 active; activation factor at 5 µM; recombinant CYP2C19, luciferin-H EGE luminescence; stronger effect = higher value; 0 = fully inhibited enzyme, 1 = untreated enzyme;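 active = activation factor of at least 2 at 5 µM in the primary screen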;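 note: 0 = wells with 2.5 mM tranylcypromine and 1 = vehicle-only wells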
* marks the source's active call; other numbers are inactive results; · = no result shown.

SMILES | CYP2C9 inhib | Cav3 T inh | CYP2C19 inhib | CYP2C9 act | CYP2C19 act
CCCCNC(=O)c1onc(CSc2ccccc2)c1C(=O)O | 56.9* | 0.0753 | 18.8 | 0.4 | 0.8
COc1ccc(-c2noc(CCC(=O)NCCCN3CCC(C)CC3)n2)cc1 | 2.4 | 0.797 | -0.4 | 1 | 1
CC(C)(C)c1cn(-c2ccccc2)c(=S)[nH]1 | 9.0 | 0.175 | 44.6 | 0.9 | 0.6
COC(=O)c1ccc(-c2nc(O)c3cnccn23)cc1 | 49.4 | 0.316 | 50.8* | 0.5 | 0.5
COCCn1c(SCC(=O)Nc2cccc(OC)c2)nnc1-c1ccc(Cl)cc1 | 67.4* | -1.09 | 93.5* | 0.3 | 0.1
O=S1(=O)C=CC(Nc2cccc(Cl)c2)C1 (stereo not given) | 71.0* | 0.886 | 18.1 | 0.3 | 0.8
CCc1ccc(NC(=O)CSc2nnc(-c3ccccn3)n2C)cc1 | 72.1* | 0.348 | 67.2* | 0.3 | 0.3
O=C(O)CNS(=O)(=O)c1cc(Cl)c(Cl)cc1Cl | -14.4 | -0.0312 | 14.3 | 1.1 | 0.9
COc1ccc(CNC(C)C2COc3ccccc3O2)c(OC)c1 (stereo not given) | 12.8 | 0.221 | 87.0* | 0.9 | 0.1
Cc1cc2c(c(=O)n1Cc1cccnc1)C(c1cccs1)C(C#N)=C(N)O2 (stereo not given) | 30.7 | 1.24 | 15.9 | 0.7 | 0.8
Cc1ccc(-n2c(C)c3c(C)nnc(C)c3c2C)cc1 | -13.5 | · | 57.6* | 1.1 | 0.4
C=C(C)Cn1c(CCCNC(=O)CCC)nc2ccccc21 | -77.1 | 0.588 | 8.1 | 1.8 | 0.9
O=C(Nc1cccnc1)c1ccc2c(c1)C(=O)N(Cc1cccnc1)C2=O | 27.0 | 0.0294 | -13.3 | 0.7 | 1.1
O=C(c1ccc(-c2nnc(Nc3ccccc3)c3ccccc23)cc1)N1C[C@H]2C[C@H](C1)c1cccc(=O)n1C2 | 33.8 | 0.442 | 9.2 | 0.7 | 0.9
CC1Cc2ccccc2N1C(=O)Cc1cccs1 (stereo not given) | -6.5 | -0.66 | 28.9 | 1.1 | 0.7
CCOC(=O)c1cnn(-c2ccccc2)c1-c1ccccc1 | 43.7 | -1.19 | 47.5 | 0.6 | 0.5
COc1cccc(C(=O)O/N=C(\N)c2ccc([N+](=O)[O-])cc2)c1 | -96.2 | 0.892 | 12.0 | 2* | 0.9
COc1cc(NC(=O)CCc2ccccc2)c(C(=O)O)cc1OC | 18.1 | 0.599 | 1.1 | 0.8 | 1
COc1ccc(Br)cc1C1CC(=O)N2CN(C)CSC2=C1C#N (stereo not given) | 87.9* | 0.362 | 59.7* | 0.1 | 0.4
C(=C\c1ccccc1)/CSc1nnc(-c2ccncc2)n1Cc1ccco1 | 35.7 | -1.64 | 88.7* | 0.6 | 0.1
COc1ccc(Cl)cc1C(=O)n1nc(C)cc1C | -12.7 | 0.465 | 27.3 | 1.1 | 0.7
CCOc1ccc2c(c1)c(C(C)=O)c(C)n2-c1ccccc1 | 99.0* | -0.0224 | 99.0* | 0 | 0
COc1ccc(C(=O)C(OC(=O)CNC(=O)c2ccco2)c2ccccc2)cc1 (stereo not given) | 19.4 | -2.61 | 45.6 | 0.8 | 0.5
CCCCc1nc(S(=O)(=O)c2ccc(Cl)cc2)c(N2CCOCC2)o1 | · | -2.8 | · | · | ·
Cn1ccnc1SCC(=O)c1ccc(Br)cc1 | 15.4 | -0.0883 | 93.0* | 0.8 | 0.1
SMILES | CYP2C9 inhib | Cav3 T inh | CYP2C19 inhib | CYP2C9 act | CYP2C19 act
O=C(CC1Oc2ccccc2NC1=O)NC1CC1 (stereo not given) | -24.4 | · | 14.0 | 1.2 | 0.9
O=C(Nc1ccc(N2CCOCC2)cc1)c1cccc(S(=O)(=O)N2CCC(Cc3ccccc3)CC2)c1 | 63.5* | -3.7 | 45.6 | 0.4 | 0.5
Cc1[nH]nc2ncc(C(=O)c3cc(F)ccc3O)cc12 | -9.5 | 0.0355 | 58.2* | 1.1 | 0.4
COc1ccc(NC(=O)c2ccc(COc3ccccc3OC)o2)cc1OC | 20.0 | 0.513 | 25.7 | 0.8 | 0.7
CN(C(=O)c1cc2n(n1)C(C(F)(F)F)CC(c1ccco1)N2)c1ccccc1 (stereo not given) | 13.6 | 1.06 | 31.1 | 0.9 | 0.7
Cc1ccccc1NC(=O)c1sc(Cl)nc1-c1ccccc1 | 43.5 | 1.9 | 61.4* | 0.6 | 0.4
